Source: PubChem BioAssay (Tox21)
Results filed as inconclusive are left out. Activity calls are given as the source filed them. Unless noted, the call rests on the fitted dose curve; in most records, active means well fitted curve in the direction sought with a large enough effect in the repeat runs; inconclusive means weak or mixed curves; inactive means no such curve, though single readings can be large; an effect the other way counts as inactive or inconclusive.

What was measured:
[1] = qHTS assay for small molecule agonists of the p53 signaling pathway (AID 651631; calls by dose curve; further: nearly all actives have a fitted effect of over 15% in size; further: potency means the concentration at half of the fitted maximal effect)
Outline: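 HCT-116 cells carrying a beta-lactamase reporter under p53 response elements were dosed with compound for 16 h at 37 °C. LiveBLAzer B/G FRET substrate was then added for 2 h at room temperature, and fluorescence intensity was read to detect pathway agonism.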

[2] = qHTS assay for small molecules that induce genotoxicity in human embryonic kidney cells expressing luciferase-tagged ATAD5 (AID 651632); further: nearly all actives have a fitted effect of over 15% in size; further: potency means the concentration at half of the fitted maximal effect
Outline: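 Increased luciferase signal from ATAD5-tagged reporter cells indicates DNA-damage-driven ATAD5 induction. HEK293T cells are treated for 16 hr at 37C before detection with Amplite.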

[3] = qHTS assay for small molecule agonists of the p53 signaling pathway - cell viability (AID 651633; calls by dose curve;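 further: p53RE-bla HCT reporter cells with a stable beta-lactamase p53 reporter; series mostly up to about 83 µM; nearly all actives have a fitted effect of over 30% in size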)
Outline: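 p53RE-bla cells, seeded at 4,000 per well and rested 5 h at 37 C/5% CO2, received compounds in DMSO for 16 h at 37 C. CellTiter-Glo was then added, and luminescence was read after 30 min at room temperature to gauge cytotoxicity.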

[4] = qHTS assay for small molecules that induce genotoxicity in human embryonic kidney cells expressing luciferase-tagged ATAD5 - cell viability (AID 651634; calls by dose curve; further: nearly all actives have a fitted effect of over 25% in size)
Outline: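 Cytotoxicity counterscreen in HEK293T cells bearing an ATAD5-luciferase reporter: live-cell protease activity measured by CellTiter-Fluor fluorescence after 15.5 hr compound exposure.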

[5] = qHTS assay for small molecule disruptors of the mitochondrial membrane potential - cell viability (AID 720634; calls by dose curve;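 further: human HepG2 liver cancer cells; series mostly up to about 83 µM; nearly all actives have a fitted effect of over 20% in size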)
Outline: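 After overnight attachment at 37 C, HepG2 cells received compound or DMSO vehicle for 1 hr. Viability is then taken from ATP-driven luminescence following a 30 min room-temperature CellTiter-Glo step.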

[6] = qHTS assay to test for compound auto fluorescence at 590 nm (red) in HepG2 cells (AID 720674)
Outline: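 Intrinsic compound fluorescence in the red window (Ex/Em 540/590 nm) is measured in attached HepG2 cells exposed for 1 hr, DMSO vehicle as baseline, benchmarked to Rose Bengal sodium.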

[7] = qHTS assay to test for compound auto fluorescence at 535 nm (green) in HepG2 cells (AID 720675)
[8] = qHTS assay to test for compound auto fluorescence at 460 nm (blue) in HEK293 cells (AID 720678)
Outline: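 Auto fluorescence in the blue band was quantified as triamterene equivalency. HEK293 cells were seeded at 2,000/well, dosed after a 4-5 hr attachment, and kept overnight at 37C before the 405/460 nm reading.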

[9] = qHTS assay to test for compound auto fluorescence at 590 nm (red) in HEK293 cells (AID 720679)
Outline: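 Autofluorescence equivalency to Rose Bengal sodium, 540/590nm, in HEK293 cells exposed overnight to 23 nL compound per well.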

[10] = qHTS assay to test for compound auto fluorescence at 535 nm (green) in HEK293 cells (AID 720680)
[11] = qHTS assay to test for compound auto fluorescence at 460 nm (blue) in HEK293 cell free culture (AID 720681)
Outline: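 Test compounds were pinned into cell-free culture medium (DMEM with 10% FBS) and fluorescence was read directly at Ex/Em 405/460 nm. Signals were expressed as fluorescence equivalents of triamterene, with DMSO vehicle as control.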

[12] = qHTS assay to test for compound auto fluorescence at 535 nm (green) in HEK293 cell free culture (AID 720682)
Outline: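 Green-label autofluorescence (485 nm excitation, 535 nm emission) measured on compound added to cell-free culture medium (DMEM, 10% FBS). Output is expressed relative to fluorescein.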

[13] = qHTS assay to test for compound auto fluorescence at 590 nm (red) in HepG2 cell free culture (AID 720684)
Outline: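 Measured in medium alone (MEM containing 10% FBS) following pintool addition of compound; emission at 590 nm with 540 nm excitation, referenced to Rose Bengal sodium.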

[14] = qHTS assay to test for compound auto fluorescence at 460 nm (blue) in HepG2 cell free culture (AID 720685)
Outline: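 Compound (23 nL) or DMSO pinned into cell-free MEM with 10% FBS; blue fluorescence read at 405/460 nm excitation/emission, expressed as auto-fluorescence equivalency to triamterene.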

[15] = qHTS assay to test for compound auto fluorescence at 535 nm (green) in HepG2 cell free culture (AID 720686)
[16] = qHTS assay to test for compound auto fluorescence at 460 nm (blue) in HepG2 cells (AID 720687)
Outline: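 Cells (2,000/well in MEM with 10% FBS) attached overnight at 37 C, then were exposed to compound or DMSO for 1 hr at 37 C, 5% CO2. Fluorescence read at Ex/Em 405/460 nm, expressed as triamterene-equivalent signal.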

[17] = target: Glucocorticoid receptor (Homo sapiens) (UniProt P04150); test: qHTS assay to identify small molecule agonists of the glucocorticoid receptor (GR) signaling pathway (AID 720691; active means well fitted activation curve with a large enough effect in the signal ratio in the repeat runs, not every such curve was filed as active; the % refers to the signal ratio)
Glucocorticoid receptor (Homo sapiens), sequence (P04150 whole entry, looked up): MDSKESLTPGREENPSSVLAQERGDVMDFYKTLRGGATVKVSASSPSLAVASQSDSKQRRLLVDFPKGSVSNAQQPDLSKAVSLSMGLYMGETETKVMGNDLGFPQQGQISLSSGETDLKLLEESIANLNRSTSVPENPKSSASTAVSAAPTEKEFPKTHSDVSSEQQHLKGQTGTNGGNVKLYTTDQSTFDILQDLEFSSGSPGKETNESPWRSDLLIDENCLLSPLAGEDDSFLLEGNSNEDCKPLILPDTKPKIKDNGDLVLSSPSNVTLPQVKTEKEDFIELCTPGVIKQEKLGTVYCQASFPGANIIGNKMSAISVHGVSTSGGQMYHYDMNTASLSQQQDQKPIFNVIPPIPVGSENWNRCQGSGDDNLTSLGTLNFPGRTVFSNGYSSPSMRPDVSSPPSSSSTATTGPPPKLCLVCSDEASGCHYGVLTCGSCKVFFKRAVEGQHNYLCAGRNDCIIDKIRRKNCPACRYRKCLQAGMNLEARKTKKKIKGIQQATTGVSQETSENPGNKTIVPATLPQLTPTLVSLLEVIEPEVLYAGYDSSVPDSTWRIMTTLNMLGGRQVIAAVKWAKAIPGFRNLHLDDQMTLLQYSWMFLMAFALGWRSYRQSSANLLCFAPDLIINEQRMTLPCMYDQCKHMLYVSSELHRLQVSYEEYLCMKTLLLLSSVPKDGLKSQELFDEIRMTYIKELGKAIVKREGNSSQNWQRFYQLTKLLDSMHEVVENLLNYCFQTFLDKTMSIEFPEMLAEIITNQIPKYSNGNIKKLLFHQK
Outline: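 Agonist mode in a HeLa line carrying a GRE-controlled beta-lactamase reporter. Compounds act for 18 h at 37 C before a 2 h room-temperature FRET substrate step and fluorescence reading.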

[18] = target: Glucocorticoid receptor (Homo sapiens) (UniProt P04150); test: qHTS assay to identify small molecule antagonists of the glucocorticoid receptor (GR) signaling pathway (AID 720692; active means well fitted inhibition curve with a large enough effect in the signal ratio in the repeat runs, not every such curve was filed as active; the % refers to the signal ratio)
Outline: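 Cells plated, rested 4 h at 37 C/5% CO2; compounds in DMSO pin-transferred; dexamethasone added to 5 nM final; 18 h at 37 C; B/G FRET substrate added, 2 h room temperature; fluorescence measured.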

[19] = qHTS assay to test for compound auto fluorescence at 590 nm (red) in HEK293 cell free culture (AID 720683)
Outline: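 Tox21 10K library compounds were pinned into cell-free DMEM with 10% FBS and fluorescence was read at excitation 540 nm. Activity is expressed as Rose Bengal sodium equivalency.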

[20] = qHTS assay for small molecule disruptors of the mitochondrial membrane potential (AID 720635)
Outline: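 HepG2 cells (2,000/well) attached overnight at 37C, then took compound for 1 hr at 37C, 5% CO2. Mito-MPS dye was added for 30 min; fluorescence was read at 490/535 nm (monomers) and 540/590 nm (aggregates).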
On the % scale 0 is the no-effect control and ±100 the full control effect.

CNCc1ccc(NC(=O)c2c[nH]c3c2C(=O)CCC3)cc1
inactive: Potency [1] | Potency [2] | Potency [3] | Potency [4] | outcome [5] | outcome [6] | outcome [7] | Potency [8] | outcome [9] | outcome [10] | Potency [11] | outcome [12] | outcome [13] | Potency [14] | outcome [15] | Potency [16] | Potency [17]

O=C(O)CCC(=O)c1ccc(-c2ccccc2)cc1
inactive: Potency [1] | Potency [2] | Potency [3] | Potency [4] | fluorescence, relative to Rose Bengal [6] 0.795% [at 18.6 µM] | fluorescence, % of fluorescein control [7] 0.0165% [at 18.6 µM] | fluorescence, % of triamterene [8] -0.239% [at 18.6 µM] | fluorescence, % of fluorescent control [9] -0.0888% [at 18.6 µM] | fluorescence, % of fluorescein [10] -0.008% [at 18.6 µM] | fluorescence, % of fluorescent control [11] 0.0648% [at 18.6 µM] | activity change [12] 0.0155% [at 18.6 µM] | fluorescence, % of Rose Bengal [13] -0.0571% [at 18.6 µM] | fluorescence, % of fluorescent control [14] -0.0525% [at 18.6 µM] | fluorescence, % of fluorescein control [15] -0.127% [at 18.6 µM] | fluorescence, % of fluorescent control [16] -0.0799% [at 18.6 µM] | Potency [17] | Potency [18]

CCC(CO)(CO)CO
inactive: Potency [1] | Potency [2] | Potency [3] | Potency [4] | outcome [6] | outcome [7] | Potency [8] | outcome [9] | outcome [10] | Potency [11] | outcome [19] | outcome [13] | Potency [14] | outcome [15] | Potency [16] | Potency [17] | Potency [18]

CC(=O)NCCO
inactive: Potency [1] | Potency [2] | Potency [3] | Potency [4] | outcome [5] | outcome [6] | outcome [7] | Potency [8] | outcome [9] | outcome [10] | Potency [11] | outcome [12] | outcome [19] | outcome [13] | outcome [15] | Potency [16] | Potency [17] | Potency [18]

Cc1cccc(C)c1NC(=O)c1cc(S(N)(=O)=O)c(Cl)cc1O
inactive: Potency [1] | Potency [3] | Potency [4] | outcome [5] | Potency [20] | outcome [6] | outcome [7] | Potency [8] | outcome [9] | outcome [10] | Potency [11] | outcome [12] | outcome [19] | outcome [13] | Potency [14] | outcome [15] | Potency [17] | Potency [18]

CC(C)(C)NCC(O)COc1cccc2c1C[C@H](O)[C@H](O)C2 (some centres not stated)
inactive: Potency [1] | Potency [2] | Potency [3] | Potency [4] | outcome [5] | fluorescence, relative to Rose Bengal [6] 0.0921% [at 18.6 µM] | fluorescence, % of fluorescein control [7] 0.0163% [at 18.6 µM] | fluorescence, % of triamterene [8] 0.0252% [at 18.6 µM] | fluorescence, % of fluorescent control [9] -0.0478% [at 18.6 µM] | fluorescence, % of fluorescein [10] 0.0671% [at 18.6 µM] | fluorescence, % of fluorescent control [11] 0.0347% [at 18.6 µM] | activity change [12] 0.0167% [at 18.6 µM] | fluorescence, % of fluorescent control [19] 0.19% [at 18.6 µM] | fluorescence, % of Rose Bengal [13] -0.334% [at 18.6 µM] | fluorescence, % of fluorescein control [15] -0.0012% [at 18.6 µM] | fluorescence, % of fluorescent control [16] 0.0012% [at 18.6 µM] | Potency [17] | Potency [18]

Nc1nc2ccc(OC(F)(F)F)cc2s1
active: Potency [1] 7.5 µM | Potency [2] 11.9 µM
inactive: Potency [3] | Potency [4] | outcome [5] | outcome [6] | outcome [7] | Potency [8] | outcome [9] | outcome [10] | Potency [11] | outcome [12] | outcome [13] | Potency [14] | outcome [15] | Potency [16] | Potency [17]
